Compound activity as filed in PubChem.
RECQ1 helicase – RECQ1 (human) helicase inhibition | 240,000 tested, 0.54% active | RECQ1 DNA unwinding, red fluorescence kinetic read | AID 2549 | Potency, µM (highest dose often 57.3 µM), actives largely listed as inhibitors; note: nearly all actives have a fitted effect of over 30% in size
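50 nM RECQ1T1 preincubated 15 min with compound in Tris pH 8.0 buffer with MgCl2, DTT, Tween-20 and 2.5 ug/ml poly(dI-dC); started with 200 nM TAMRA/BHQ-2 forked duplex and 2 mM ATP. Unwinding read as fluorescence (525/598 nm), two reads 2 h apart.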
TDP1 inh – inhibitors of human tyrosyl-DNA phosphodiesterase TDP1; Q9NUW8; recombinant TDP1, AlphaScreen DNA substrate cleavage; 350,000 tested, 0.28% active; Potency, µM (highest dose often 130 µM), actives largely listed as inhibitors; note: nearly all actives have a fitted effect of over 40% in size
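Compounds were preincubated with Tdp1 (1 nM final) for 15 min at room temperature before substrate (15 nM final) started a 5 min reaction; beads (10 ug/ml final) were then added for 10 min before AlphaScreen detection.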
APE1 inh – APE1 (human) endonuclease inhibition; recombinant APE1, TAMRA/BHQ-2 abasic DNA cleavage fluorescence; 350,000 tested, 0.35% active; Potency, µM (top dose mostly 65.8 µM), usual class: inhibitors; AID 2517; note: nearly all actives have a fitted effect of over 55% in size
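Kinetic fluorescence read (525 ex/598 em nm, three reads 60 s apart) of AP-site incision; signal = third minus first read. Enzyme 0.75 nM, dual-labelled THF duplex 50 nM, compound preincubation 15 min RT.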
LMNA splice mod – modulators of lamin A splicing | HeLa LMNA splicing GFP/RFP minigene ratio, 48 h | Potency, µM (series often up to 46.1 µM), usual class: inhibitors | 200,000 tested, 0.01% active | AID 1487; active = well fitted inhibition curve with a large enough effect in the signal ratio, with a control signal flat, not every such curve was filed as active; inconclusive = small, poorly fitted or top-dose-only effect, or effect the other way, or a change in a side signal; the % refers to the signal ratio
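S3 HeLa cells stably expressing lamin A-EGFP splicing minigene plus DsRed2, 600 cells/well, 48 h compound exposure at 37C. Laser-scanning cytometry; analysed as GFP (500-530 nm)/RFP (575-640 nm) total intensity ratio; 0.5% DMSO vehicle.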
KAT2A inh – inhibitors of human GCN5L2 histone acetyltransferase; GCN5L2 HAT assay, ThioGlo1 CoA-SH fluorescence; Q92830; Potency, µM (titrated, usually from 58.9 µM), usual class: inhibitors; 390,000 tested, 0.21% active
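Compounds, pin-transferred from DMSO stocks, meet 20nM GCN5L2 for 15 min before the reaction begins with H3(1-25) peptide (75uM) and acetyl-CoA (70uM). Thiol-reactive ThioGlo1 reports CoA release over 20 min at room temperature.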
BLM inh – Bloom syndrome helicase (human) inhibition. recombinant BLM DNA unwinding, fluorescence dequenching. P54132. Potency, µM (top dose mostly 56.1 µM), actives largely listed as inhibitors. 350,000 tested, 0.2% active; note: nearly all actives have a fitted effect of over 35% in size
Of the large screens only hits and unclear results are named; the others gave an inactive call; ! = repeats disagree. Only some compounds are listed: those with a hit (about 0.9% of all), similar ones and a draw of the others. Unless noted, calls come from the whole dose curve; as a rule, active = well fitted curve in the direction sought with a large enough effect; inconclusive = small, poorly fitted or top-dose-only effect, or another doubt; inactive = no such curve, though single readings can be large; an effect the other way counts as inactive or inconclusive.

CCOc1cc(N2CCOCC2)c(OCC)cc1NC(=O)Cc1ccccc1	none (no result: LMNA splice mod)
COc1ccccc1-n1ncc2c(=O)[nH]c(SCC(=O)Nc3ccc(Cl)cc3)nc21	none (no result: RECQ1 helicase, APE1 inh)
NC(=O)C1CC2(NC(=O)NC2=O)c2cc(F)ccc2O1 (configuration not stated)	none (no result: RECQ1 helicase, TDP1 inh, APE1 inh, LMNA splice mod)
COc1ccc2c(c1)C(c1ccccc1OC)CC(=O)O2 (configuration not stated)	TDP1 inh 13µM, KAT2A inh inconclusive (no result: LMNA splice mod)
O=C(O)C(Cc1ccccc1)N1C(=O)/C(=C/c2ccccc2)SC1=S (configuration not stated)	none
NC(CCCCCP(=O)(c1ccccc1)c1ccccc1)C(=O)O (configuration not stated)	APE1 inh 14µM (no result: TDP1 inh, LMNA splice mod)
Cc1cnc(CNc2ncncc2-c2ccccc2C(F)(F)F)cn1	TDP1 inh 39.8µM
O=C1C(SCCO)=C(SCCO)C(=O)c2ccccc21	RECQ1 helicase inconclusive, APE1 inh inconclusive, LMNA splice mod inconclusive, BLM inh 8.9µM
CC1(C)C(/C=C/C=C/C=C/C=C2\N(CCCCS(=O)(=O)O)c3ccc4ccccc4c3C2(C)C)=[N+](CCCCS(=O)(=O)[O-])c2ccc3ccccc3c21	KAT2A inh 10µM, BLM inh inconclusive (no result: RECQ1 helicase, TDP1 inh, APE1 inh, LMNA splice mod)
Cc1cccn2c(=O)c3cc(S(=O)(=O)c4ccc(F)cc4)c(=N)n(Cc4ccco4)c3nc12	none (no result: LMNA splice mod)
CC(=O)O[C@@H]1[C@@H](O)CN[C@@H]1Cc1ccccc1	none (no result: LMNA splice mod, KAT2A inh)
COc1ccccc1[C@@H]1C(c2cccc(Cl)c2)=NN(c2ccccc2)[C@H]1C(=O)N1CCOC1=O	LMNA splice mod inconclusive, KAT2A inh 20µM (no result: TDP1 inh)
NC(=O)C(=CNc1nc(-c2ccc(Cl)c(Cl)c2)cs1)C(N)=O	RECQ1 helicase 3.5µM, APE1 inh 0.63µM, BLM inh inconclusive (no result: LMNA splice mod)
Cc1ccc2c(c1)[nH]c1c(=O)n(CCC3=CCCCC3)cnc12	KAT2A inh 2.5µM
O=CN/C=C/c1cc(O)ccc1O	TDP1 inh 7.94µM, APE1 inh 10µM, LMNA splice mod inconclusive
O=C1CCCC(O)=C1N=Nc1ccc2c(c1)OCO2	none
O=C(O)c1ccccc1-c1c2cc(I)c(=O)c(I)c-2oc2c(I)c(O)c(I)cc12	RECQ1 helicase 22.4µM, APE1 inh 25.1µM, KAT2A inh 11.2µM, BLM inh 28.2µM (no result: LMNA splice mod)
Cc1ccc(NC(=O)CN2C(=O)N/C(=C/c3ccccc3OCc3cccc(C(=O)O)c3)C2=O)cc1	APE1 inh 19µM, KAT2A inh inconclusive, BLM inh inconclusive (no result: RECQ1 helicase, LMNA splice mod)
CCC(=O)Oc1ccc2c(c1)CC[C@@H]1[C@@H]2CC[C@]2(C)[C@@H](OC(=O)CC)CC[C@@H]12	none (no result: RECQ1 helicase, TDP1 inh, LMNA splice mod, KAT2A inh, BLM inh)
O=c1c2ccccc2sn1-c1ccc(S(=O)(=O)N2CCCC2)cc1	KAT2A inh 0.5µM
CC(=O)/C=C/c1ccccc1Oc1c(F)c(F)nc(F)c1F	none (no result: RECQ1 helicase, TDP1 inh, LMNA splice mod)
Cn1cc(CNC(=O)c2cnn3c2NC(=C2CC2)C=C3C(F)F)cn1	none (no result: RECQ1 helicase, TDP1 inh, LMNA splice mod, KAT2A inh, BLM inh)
COc1ccc(S(=O)(=O)NCCC(=O)NC2CCCCC2C)cc1[N+](=O)[O-] (configuration not stated)	TDP1 inh 18µM, APE1 inh inconclusive (no result: RECQ1 helicase, LMNA splice mod, BLM inh)
Oc1ccc(N=Nc2c(O)ccc3ccccc23)cc1	RECQ1 helicase 35µM, LMNA splice mod inconclusive
Nc1ccc(S(=O)(=O)N2CCN(S(=O)(=O)c3ccc4c(c3)OCCO4)CC2)cc1	none (no result: RECQ1 helicase, APE1 inh, LMNA splice mod, KAT2A inh, BLM inh)
N#Cc1nc(Nc2cccc3ccccc23)nc(NC2CCCC2)n1	none (no result: RECQ1 helicase, APE1 inh, LMNA splice mod, KAT2A inh, BLM inh)
O=C(O)C1(C(=O)O)CCC1.[NH2-].[NH2-].[Pt+2]	APE1 inh 11µM, KAT2A inh 20µM (no result: LMNA splice mod)
